Screening results deposited in PubChem BioAssay by several laboratories.
TROY NFkB inh = inhibitors of TROY-dependent NF-kB signaling. inhibition, % at 10 µM. 360,000 compounds, 0.98% hits. Q293 LMP1-TROYcd NF-kB luciferase reporter, 4 h. AID 1347056;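 active means compounds whose plate-normalised and pattern-corrected inhibition of the luciferase reporter signal at the single screening dose is 50% or more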
TWEAK-Fn14 inh = inhibitors of TWEAK-Fn14 interaction signaling; TWEAK-stimulated Fn14 reporter cells, luciferase luminescence, 8 h; inhibition, % at 10 µM; 360,000 compounds, 2% hits; in the data active means inhibition above about 50%
LGR2 antag = Drosophila LGR2 receptor signaling inhibition; AID 720647; inhibition, % at 9.99 µM; HEK293 LGR2, CRE-luciferase, bursicon-stimulated, 4 h; 380,000 compounds, 0.35% hits;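 active means drop in luminescence signal, shown as inhibition above about 50% in the replicate tests, limit read from the data, passing the limit was not always enough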;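 further: agonist challenge used bursicon conditioned medium at about half maximal strength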
HSP90 refold inh = blocks HSP90-mediated luciferase refolding in reticulocyte lysate; inhibition, % at 5.6 µM; 290,000 compounds, 0.91% hits; AID 1789; Rabbit reticulocyte lysate, luciferase refolding luminescence, 3 h;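 active means inhibition above the screen-wide mean plus 3 SD, computed separately per campaign, cut at about 16% in these data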;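 further: inhibitors lower the luminescence because luciferase stays unfolded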
Hits are given with their value; - = inactive; . = not tested or not shown. Sampled rows, rich in hits. Any-hit rate of the full collection: about 2.2%.

SMILES	TROY NFkB inh	TWEAK-Fn14 inh	LGR2 antag	HSP90 refold inh
Cc1nc(SCC(=O)Nc2sccc2C(N)=O)c2c(C)c(C)sc2n1	-	-	-	.
COC(=O)c1c(C)[nH]c(C(=O)/C=C/c2ccccc2F)c1C	60	51	-	-
COc1ccc(OC(=O)COc2cc(C)ccc2C)cc1	-	-	-	-
O=C(C[C@H]1CC[C@H]2[C@@H](COC[C@H](O)CN2CCc2ccccc2)O1)NCc1ccccc1	.	.	-	.
CN(Cc1ccccc1)C(=O)c1cccc(NC(=O)Cc2ccc(NC(=O)C3CCN(C(=O)CCc4ccccc4)CC3)cc2)c1	57	85	-	.
CC1=NN(c2ccccc2)C(=O)/C1=C/C=C/c1ccccc1	-	95	-	-
Clc1ccc(Cn2ncc3c(N4CCCCC4)ncnc32)cc1	-	-	.	-
CN(C)C(=O)N1CCN(S(=O)(=O)c2ccc3ccccc3c2)CC1	-	101.1	-	-
COc1cccc(N2CCN(CC(=O)NC3=Nc4ccccc4N=C(C)C3c3ccccc3)CC2)c1 (stereo not drawn)	-	-	-	-
CNC[C@H]1Oc2cc(-c3cncnc3)ccc2S(=O)(=O)N([C@@H](C)CO)C[C@H]1C	.	.	-	.
C[C@H](C(=O)N(C)C[C@@H]1OCc2ccccc2-c2ccccc2C(=O)N([C@H](C)CO)C[C@H]1C)c1ccccc1	.	.	-	.
O=C(N/N=C/c1ccccc1)c1ccco1	-	-	-	-
C[C@@H]1CN([C@H](C)CO)C(=O)c2c(c3ccccc3n2C)-c2ccccc2CO[C@@H]1CN(C)CC1CCCCC1	.	.	-	.
CC(=O)Nc1ccc(NC2=CC(=O)c3ccccc3C2=O)cc1	-	-	-	-
C[C@@H]1CN([C@@H](C)CO)C(=O)c2cc(C#Cc3ccccn3)cnc2O[C@@H]1CN(C)CC1CCCC1	.	.	-	.
Fc1cccc(Cl)c1Cn1nnc(-c2ccc3c(c2)OCO3)n1	-	54	.	-
COc1cccc(CNC(=O)C[C@H]2CC[C@H](NS(=O)(=O)c3ccccc3OC)[C@H](CO)O2)c1	.	.	-	.
CCOc1ccc(/C=C2\SC(=O)N(CCNC(=O)C3COc4ccccc4O3)C2=O)cc1OC (stereo not drawn)	51	-	-	-
O=C(C[C@H]1CC[C@H]2[C@@H](COC[C@H](O)CN2CC2CC2)O1)NCC1CC1	.	.	-	.
CCOC(=O)c1ccc(-n2c(CN3CCC(O)CC3)nc3ccc([N+](=O)[O-])cc3c2=O)cc1	53.1	-	-	-
CCN1[C@H](C(=O)NCCc2cn(C)cn2)[C@@H](CO)[C@@H]2Cn3c(ccc(-c4cccnc4)c3=O)[C@@H]21	.	.	-	.
O=C(c1ccco1)N1CCN(C2=NS(=O)(=O)c3ccccc32)CC1	.	86	.	-
Cc1cc[n+](CC(=O)c2cc3ccccc3oc2=O)cc1	52.4	-	-	-
CN(C)CCCNc1c2ccccc2nc2ccccc12	-	-	92	-
CN(C(=O)COc1ccccc1C(=O)NCCOc1ccccc1)c1ccccc1	62	88	88	-
SMILES	TROY NFkB inh	TWEAK-Fn14 inh	LGR2 antag	HSP90 refold inh
CN(C)C(=O)[C@H]1[C@H](CO)[C@H]2Cn3c(ccc(C4=CCCC4)c3=O)[C@@H]1N2CCC(F)(F)F	.	.	-	.
CC(=O)c1ccc(NS(=O)(=O)c2ccc(C)cc2)cc1	-	-	.	-
CCc1ccccc1NC(=O)N1CCCc2ccccc21	77.5	52.6	-	-
O=C(C1=C[C@@H](c2ccc(C(F)(F)F)cc2)C[C@@H](OCc2ccc(CO)cc2)O1)N1CCN(Cc2ccc3c(c2)OCO3)CC1	-	-	-	-
O=C(/C=C/c1ccccc1)NC(NC(=S)Nc1cccc(O)c1)C(Cl)(Cl)Cl (stereo not drawn)	-	56	-	-
COc1ccc(NC(=O)N2CC3(C2)CN(C(=O)c2cccnc2)[C@@H](CO)c2[nH]c4cc(OC)ccc4c23)cc1	.	.	-	.
O=C(Nc1nnc(-c2ccc3c(c2)CCCC3)o1)c1c(F)cccc1F	-	53	-	-
Cc1nnc(NC(=O)C2CCN(S(=O)(=O)c3cc([N+](=O)[O-])ccc3Cl)CC2)o1	-	-	-	.
COc1ccccc1NC(=O)c1nc(S(=O)(=O)Cc2ccccc2)ncc1Cl	72	74	-	-
Cc1ccc(C(=O)N2CCSCC2)cc1	-	-	-	17
CC(=NNc1nc2ccccc2o1)c1ncccn1	-	103.1	-	.
C[C@@H]1CCCCO[C@H](CN(C)Cc2ccc3c(c2)OCO3)[C@@H](C)CN([C@H](C)CO)C(=O)c2cc(NC(=O)Cc3ccccc3)ccc2O1	.	.	-	.
COc1ccc(-n2cnc3scc(-c4ccccc4)c3c2=O)cc1	-	-	-	-
CCn1c(NCc2cccc(OC)c2OC)nc2ccccc21	-	60	.	-
CNC(=S)Nc1ccc(Br)cc1	61.2	-	-	-
Cc1ccc(S(=O)(=O)N2CCOCC2)cc1NC(=O)CN1CCN(c2ccc(O)cc2)CC1	-	78.4	-	-
COc1ccc(NC(=O)Nc2ccc3c(c2)C(=O)N([C@H](C)CO)C[C@@H](C)[C@@H](CN(C)C(=O)NC2CCCCC2)O3)cc1	.	.	-	.
CCCc1cn(CC[C@@H]2CC[C@H](NC(=O)C3CCC3)[C@@H](CO)O2)nn1	.	.	-	.
N#CCSc1nc2ccccc2c2nc3ccccc3n12	-	57	-	-
Cc1cccc(-c2nc(=S)c3c(n2Cc2ccco2)CCCC3)c1	-	50	-	-
COc1cc(C(=O)Nc2ccc3c(c2)OCO3)ccc1-n1cnnn1	-	-	.	-
Cc1ccc(Cn2nc(-c3ccccc3)nc2-c2ccccc2)cc1	-	-	.	-
CNC[C@H]1Oc2ccc(NC(=O)Nc3c(C)noc3C)cc2C(=O)N([C@@H](C)CO)C[C@H]1C	.	.	-	.
COc1ccc2nc(NC(=O)C3CCN(S(=O)(=O)c4cccc5nsnc45)CC3)sc2c1	61.5	97.3	.	-
O=C(C[n+]1cccc(CO)c1)Nc1nc2ccccc2s1	66.6	-	-	-
SMILES	TROY NFkB inh	TWEAK-Fn14 inh	LGR2 antag	HSP90 refold inh
C/C=C/c1ccccc1[C@H]1[C@H](C#N)N(c2nc(CC)cs2)[C@H]1CO	.	.	-	.
O=C1c2ccccc2CN2C(=O)c3ccccc3CN12	-	-	-	-
COc1ccc2nc(N3CCCCC3)c(/C=C3\SC(=S)NC3=O)cc2c1	64.2	-	-	-
Cc1nc(N)sc1-c1csc(Nc2ccccn2)n1	-	-	.	-
NNC(=O)CSc1cccc2cccnc12	-	-	-	-
Cc1ccc(S(=O)(=O)Nc2ccc3c(c2)C(=O)N([C@H](C)CO)C[C@@H](C)[C@@H](CN(C)S(=O)(=O)c2c(C)noc2C)OCCCC[C@H](C)O3)cc1	.	.	-	.
Cc1cc2ccccc2n1CCNC(=O)C(C)(C)C	-	-	-	.
Cc1ccc(C(=O)Oc2coc(CSc3nnc(NC(=O)C4CC4)s3)cc2=O)cc1C	82	-	-	-
